The source of these data is PubChem BioAssay (NCATS).

Molecules are shown by their SMILES. Results filed as inconclusive are left out. Active and inactive are the calls of the source. Unless noted, the call rests on the fitted dose curve.

Experiment [1] has as its target Peroxisome proliferator-activated receptor gamma (Homo sapiens) (UniProt P37231). Kind of experiment: qHTS assay for small molecule agonists of peroxisome proliferator-activated receptor gamma signaling (AID 588536; active means well fitted curve in the direction sought with a large enough effect in the signal ratio, with a control signal flat, not every such curve was filed as active; the % refers to the signal ratio;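 further: 0% = DMSO basal wells and 100% = rosiglitazone at 2 µM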). Put shortly: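 Ratiometric blue/green fluorescence (405 nm excitation; 460 and 530 nm emission) from CCF4-loaded HEK293 reporter cells serves as signal. Exposure to test compounds lasts 16 h at 37 C in medium containing 1% charcoal/dextran-treated serum.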

For experiment [2], the target named is Vitamin D3 receptor (Homo sapiens) (UniProt P11473). As to the kind of experiment: qHTS assay for small molecule antagonists of vitamin D receptor signaling (AID 588541).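 Further: receptor activated by calcitriol during compound treatment; series mostly up to about 77 µM; on the % scale 0 is the no-effect control and ±100 the full control effect.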 Put shortly: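 VDR-UAS-bla HEK293T cells (2000/well, 2% charcoal-stripped FBS) were treated with titrated compounds plus 1-alpha,25-dihydroxyvitamin D3 (50 nM or 3 nM final) for 16 h at 37 C. CCF4 beta-lactamase fluorescence was read; Hill fits gave IC50.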

The target is the same in experiment [3]. As to the kind of experiment: qHTS assay for small molecule agonists of vitamin D receptor signaling (AID 588543).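 Further: 0% = DMSO basal and 100% = reference agonist control.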 The method in brief: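 qHTS in agonist mode: compound titrations stimulate a VDR-driven β-lactamase reporter in HEK293T cells over 16 h at 37 °C. Response normalized to 50 nM 1α,25-dihydroxyvitamin D3 = 100%, DMSO = 0%; Hill fitting gives EC50 and maximal response.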

Experiment [4] can be described thus: qHTS assay for small molecule agonists of retinoid X receptor alpha signaling (AID 588544).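 On activation: 0% = DMSO basal wells and 100% = reference agonist.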 To be noted: HEK293T RXRa-UAS-bla, beta-lactamase reporter, 18 h; 530 nm emission.
Experiment [5] has as its target Retinoic acid receptor RXR-alpha (Homo sapiens) (UniProt P19793). The description is as above.
Experiment [6] has as its target Thyroid hormone receptor beta (Homo sapiens) (UniProt P10828). Kind of experiment: qHTS assay for small molecule agonists of thyroid hormone receptor beta signaling (AID 588545). The method in brief: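 Cells (2500/well) were seeded, incubated 4 hrs at 37 C, dosed with a compound series, incubated 18 hrs, loaded with CCF4 dye for 2 hrs at RT, then read for fluorescence. Data were scaled between DMSO (0%) and 10 nM T3 (100%).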

Experiment [7] can be described thus: qHTS assay for small molecule antagonists of retinoid X receptor alpha signaling (AID 588546).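 Further: cells stimulated with 9-cis-retinoic acid as agonist; on the % scale 0 is the no-effect control and ±100 the full control effect.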 The settings on record: HEK293T RXRa-UAS-bla, beta-lactamase ratio, antagonist mode; measured here: W530 green channel, cytotoxicity proxy. The method in brief:
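Beta-lactamase reporter inhibition, read as CCF4 fluorescence ratio (ex 405, em 460/530 nm) after 2 h at RT. HEK293T UAS-bla cells, 2500/well, were stimulated with 9-cis-RA at 500 or 100 nM final alongside test compound for 18 h at 37 C.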

Experiment [8] addresses Thyroid hormone receptor beta (Homo sapiens) (UniProt P10828). Kind of experiment: qHTS assay for small molecule antagonists of thyroid hormone receptor beta signaling (AID 588547; active means well fitted inhibition curve with a large enough effect in the signal ratio, with a control signal flat, not every such curve was filed as active; the % refers to the signal ratio;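 further: cells stimulated with 0.4 nM T3 agonist during compound exposure; series mostly up to about 77 µM; on the % scale 0 is the no-effect control and ±100 the full control effect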). To be noted: TR-UAS-bla HEK293, beta-lactamase ratio, antagonist mode, 18 h. Put shortly:
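TR-UAS-bla GripTite HEK293 cells in 2% charcoal/dextran FBS medium were preincubated 4 h at 37 C, given compound (0.59 nM to 92 uM) plus 0.4 nM T3 (final) for 18 h, then CCF4 for 2 h at RT; Hill fit gave IC50.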

A short description of experiment [9]: qHTS assay for small molecule agonists of the antioxidant response element (ARE) signaling pathway (AID 651741; active means well fitted activation curve with a large enough effect in the signal ratio; the % refers to the signal ratio; further: % of control where 0% means no effect). Put shortly:
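Compounds in DMSO are pinned onto HepG2 ARE-bla cells (2,000/well) that were preincubated 5 h; plates stay 16 h at 37 C, then beta-lactamase activity is detected with LiveBLAzer B/G substrate by fluorescence.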

Experiment [10] in a line: qHTS assay for small molecule activators of the p53 signaling pathway (AID 651743; active means well fitted activation curve with a large enough effect in the signal ratio, not every such curve was filed as active; the % refers to the signal ratio; further: series mostly up to about 92 µM; % of control where 0% means no effect). The settings on record: HCT-116 p53RE-bla, beta-lactamase FRET ratio, 16 h; activation: stronger effect = higher value. The method in brief:
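Cell-based beta-lactamase reporter (p53 response elements, HCT-116 background). After a 5-hour preincubation, cells received compound for 16 hours at 37 C; substrate development ran 2 hours at room temperature.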

Experiment [11] in a line: qHTS assay for small molecule disruptors of the mitochondrial membrane potential - 1 hr assay (AID 651754). Further: on the % scale 0 is the no-effect control and ±100 the full control effect; nearly all actives have a fitted effect of over 35% in size. The method in brief:
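HepG2 cells, attached overnight, were exposed to compound for 1 hr at 37C, then stained 30 min with a potentiometric dye. Ratio of red aggregate (590nm) to green monomer (535nm) fluorescence reports membrane potential; collapse shifts signal toward green.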

In experiment [12] the target is Tumor necrosis factor (Homo sapiens) (UniProt P01375). Kind of experiment: qHTS assay to identify small molecules that stimulate Tumor Necrosis Factor-alpha (TNF-alpha) secretion (AID 651757; active means well fitted curve in the direction sought with a large enough effect in the signal ratio; the % refers to the signal ratio; further: 0% is about no effect). Put shortly:
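THP-1 cells (3000/well) exposed to compounds 17 hrs at 37 C. Secreted TNF-alpha detected by HTRF with cryptate- and XL665-labeled anti-TNF-alpha antibodies after 3 hr at room temperature.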

The nature of experiment [13]: qHTS assay for environmental chemicals that activate the Aryl hydrocarbon Receptor (AhR) signaling pathway (AID 651777; active means well fitted curve in the direction sought with a large enough effect; an effect the other way counts as inactive or inconclusive; further: % of control where 0% means no effect; nearly all actives have a fitted effect of over 15% in size). To be noted: 1A2-DRE human hepatoma cells, luciferase, 24 h; activation: stronger effect = higher value. Put shortly: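 Quantitative HTS in stably transfected human liver-derived cells whose luciferase gene sits downstream of the CYP1A2 promoter and dioxin response element. After 24 hr exposure at 37 C, One-Glo luminescence was measured.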

Experiment [14] has as its target Peroxisome proliferator-activated receptor alpha (Homo sapiens) (UniProt Q07869). Kind of experiment: qHTS assay for small molecule agonists of the peroxisome proliferator-activated receptor alpha (PPARalpha) signaling pathway (AID 651778; active means well fitted curve in the direction sought with a large enough effect; an effect the other way counts as inactive or inconclusive; further: % of control where 0% means no effect). The settings on record: PathHunter PPARalpha complementation, chemiluminescence, 6 h; stronger effect = higher value. Put shortly:
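Cells plated at 2,000/well and held overnight at 37 C, 5% CO2, then compound added by pin tool for 6 hr; after PathHunter detection reagent and 60 min at room temperature, chemiluminescence from enzyme complementation was read.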

The target in experiment [15] is Nuclear receptor ROR-gamma (Homo sapiens) (UniProt P51449). As to the kind of experiment: qHTS assay for small molecule antagonists of the retinoid-related orphan receptor gamma (ROR-gamma) signaling pathway (AID 651802; active means well fitted curve in the direction sought with a large enough effect; an effect the other way counts as inactive or inconclusive;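 further: luciferase reporter luminescence driven by ROR response element; series mostly up to about 92 µM; on the % scale 0 is the no-effect control and ±100 the full control effect; nearly all actives have a fitted effect of over 60% in size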). Put shortly:
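CHO cells with TET-inducible ROR-gamma and RORE-luciferase reporter, dosed then doxycycline-induced. After 16 h at 37C, One-Glo luminescence read; decreased signal indicates antagonism.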

Experiment [16] is described as follows: qHTS assay for small molecule agonists of the antioxidant response element (ARE) signaling pathway measured by Nrf2-dependant transcriptional activity (AID 720636; active means well fitted curve in the direction sought with a large enough effect in the repeat runs; an effect the other way counts as inactive or inconclusive; further: % of control where 0% means no effect). Put shortly:
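Quantitative HTS format in HepG2 cells stably expressing an ARE-luciferase reporter; 16 hr compound treatment at 37 C, luciferase signal detected with ONE-Glo.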

Experiment [17] in a line: qHTS assay for small molecule antagonists of the retinoid-related orphan receptor gamma (ROR-gamma) signaling pathway - cell viability counter screen (AID 720652; active means well fitted curve in the direction sought with a large enough effect in the repeat runs; an effect the other way counts as inactive or inconclusive;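 further: series mostly up to about 92 µM; compound exposure lasted 16 hr before ATP read; on the % scale 0 is the no-effect control and ±100 the full control effect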). The method in brief: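 CHO cells carrying TET-inducible ROR and RORE-luciferase reporter, plated 5 hr, then dosed with compound plus doxycycline. After 16 hr at 37 C, viability read as intracellular ATP by CellTiter-Glo luminescence.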

Experiment [18] in a line: qHTS assay for small molecule agonists of the antioxidant response element (ARE) signaling pathway measured by Nrf2-dependant transcriptional activity - cell viability counter screen (AID 720653; active means well fitted curve in the direction sought with a large enough effect in the repeat runs; an effect the other way counts as inactive or inconclusive; further: on the % scale 0 is the no-effect control and ±100 the full control effect). To be noted: ARE-bla HepG2 viability, CellTiter-Glo ATP luminescence, 16 h; stronger effect = lower value. The method in brief:
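ARE-bla HepG2 cells (2,000/well) rested 5 hrs at 37C/5% CO2, then exposed to compounds in DMSO for 16 hrs. Viability was read in the same wells as intracellular ATP by luminescence, 30 min at room temperature after reagent addition.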

Experiment [19] is described as follows: qHTS assay for cell viability of HEK293 cells (AID 743288; active means well fitted curve in the direction sought with a large enough effect; an effect the other way counts as inactive or inconclusive; further: on the % scale 0 is the no-effect control and ±100 the full control effect; nearly all actives have a fitted effect of over 50% in size). To be noted: ATP luminescence (CellTiter-Glo), 18 h; max response: stronger effect = lower value. The method in brief:
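The Tox21 protocol used parental HEK293 cells treated for 18 h at 37 C with compounds delivered by pintool; ATP-coupled luminescence after 30 min at room temperature gave viability.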

Experiment [20] in a line: qHTS assay for cell viability of the p53RE-bla HCT-116 cell line (AID 743292; active means well fitted curve in the direction sought with a large enough effect; an effect the other way counts as inactive or inconclusive; further: on the % scale 0 is the no-effect control and ±100 the full control effect; nearly all actives have a fitted effect of over 55% in size). The method in brief:
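Viability of compound-treated p53RE-bla HCT-116 cells is taken from ATP-dependent luciferase luminescence. Treatment lasts 16 h at 37 C after a 5 h settling period; detection follows 30 min at room temperature.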

The target of experiment [21] is Nuclear receptor subfamily 1 group I member 2 (Rattus norvegicus) (UniProt Q9R1A7). As to the kind of experiment: qHTS assay for small molecule activators of the rat pregnane X receptor (rPXR) signaling pathway (AID 651751; call rule not given here; further: 0% is about no effect). To be noted: rPXR reporter cells, luciferase (One-Glo), 24 h.
Experiment [22] is described as follows: qHTS assay for small molecule activators of the human pregnane X receptor (PXR) signaling pathway (AID 720659; call rule not given here; further: 0% is about no effect).

Sequence of Vitamin D3 receptor (Homo sapiens) (P11473 whole entry, looked up): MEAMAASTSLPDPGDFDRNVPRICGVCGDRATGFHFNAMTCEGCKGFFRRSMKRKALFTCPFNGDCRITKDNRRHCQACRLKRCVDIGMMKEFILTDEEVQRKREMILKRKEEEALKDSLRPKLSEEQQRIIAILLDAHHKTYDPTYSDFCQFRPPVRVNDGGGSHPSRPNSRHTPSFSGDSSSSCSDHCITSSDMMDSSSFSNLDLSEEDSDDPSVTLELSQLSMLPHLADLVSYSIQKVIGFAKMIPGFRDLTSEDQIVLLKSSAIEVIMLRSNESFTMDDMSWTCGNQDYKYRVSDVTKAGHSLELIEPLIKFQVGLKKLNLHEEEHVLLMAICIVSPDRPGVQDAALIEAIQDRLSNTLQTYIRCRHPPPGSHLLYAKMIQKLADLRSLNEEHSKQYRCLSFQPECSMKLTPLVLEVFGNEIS
Sequence of Thyroid hormone receptor beta (Homo sapiens) (P10828 whole entry, looked up): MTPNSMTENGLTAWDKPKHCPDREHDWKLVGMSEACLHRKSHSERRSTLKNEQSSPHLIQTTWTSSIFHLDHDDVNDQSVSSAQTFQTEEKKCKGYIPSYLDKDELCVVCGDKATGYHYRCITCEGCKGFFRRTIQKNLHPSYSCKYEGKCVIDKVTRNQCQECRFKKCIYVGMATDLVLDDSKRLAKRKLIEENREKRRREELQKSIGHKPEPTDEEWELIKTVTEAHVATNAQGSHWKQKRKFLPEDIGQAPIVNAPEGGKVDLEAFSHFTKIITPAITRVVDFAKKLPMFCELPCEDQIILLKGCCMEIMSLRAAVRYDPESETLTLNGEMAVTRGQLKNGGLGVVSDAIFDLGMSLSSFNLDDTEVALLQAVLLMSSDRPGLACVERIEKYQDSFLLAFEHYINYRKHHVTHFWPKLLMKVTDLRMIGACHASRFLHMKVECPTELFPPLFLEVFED
Sequence of Retinoic acid receptor RXR-alpha (Homo sapiens) (P19793 whole entry, looked up): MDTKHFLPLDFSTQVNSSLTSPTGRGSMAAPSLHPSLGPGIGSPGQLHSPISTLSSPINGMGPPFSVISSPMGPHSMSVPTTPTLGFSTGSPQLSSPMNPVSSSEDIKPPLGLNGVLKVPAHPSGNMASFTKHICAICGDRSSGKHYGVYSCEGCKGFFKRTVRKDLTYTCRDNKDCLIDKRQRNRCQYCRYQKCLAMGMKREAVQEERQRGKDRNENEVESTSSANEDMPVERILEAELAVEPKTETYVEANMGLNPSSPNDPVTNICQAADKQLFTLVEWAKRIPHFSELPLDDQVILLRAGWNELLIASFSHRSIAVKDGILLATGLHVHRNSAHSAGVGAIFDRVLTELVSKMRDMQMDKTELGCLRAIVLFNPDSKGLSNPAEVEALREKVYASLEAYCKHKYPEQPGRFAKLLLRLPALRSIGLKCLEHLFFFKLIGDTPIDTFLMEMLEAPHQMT
Sequence of Nuclear receptor subfamily 1 group I member 2 (Rattus norvegicus) (Q9R1A7 whole entry, looked up): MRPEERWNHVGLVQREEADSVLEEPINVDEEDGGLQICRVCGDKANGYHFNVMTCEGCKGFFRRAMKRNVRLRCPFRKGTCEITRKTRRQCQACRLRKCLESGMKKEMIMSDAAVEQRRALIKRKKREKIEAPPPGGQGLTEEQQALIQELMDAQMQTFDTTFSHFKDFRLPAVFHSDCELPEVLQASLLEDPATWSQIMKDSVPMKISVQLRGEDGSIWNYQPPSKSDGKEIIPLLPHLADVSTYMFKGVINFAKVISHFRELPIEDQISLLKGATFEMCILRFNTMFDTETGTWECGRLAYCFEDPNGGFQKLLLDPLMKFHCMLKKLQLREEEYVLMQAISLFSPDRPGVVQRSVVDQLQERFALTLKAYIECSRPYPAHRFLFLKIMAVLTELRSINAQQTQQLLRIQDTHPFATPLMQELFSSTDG
Sequence of Peroxisome proliferator-activated receptor gamma (Homo sapiens) (P37231 whole entry, looked up): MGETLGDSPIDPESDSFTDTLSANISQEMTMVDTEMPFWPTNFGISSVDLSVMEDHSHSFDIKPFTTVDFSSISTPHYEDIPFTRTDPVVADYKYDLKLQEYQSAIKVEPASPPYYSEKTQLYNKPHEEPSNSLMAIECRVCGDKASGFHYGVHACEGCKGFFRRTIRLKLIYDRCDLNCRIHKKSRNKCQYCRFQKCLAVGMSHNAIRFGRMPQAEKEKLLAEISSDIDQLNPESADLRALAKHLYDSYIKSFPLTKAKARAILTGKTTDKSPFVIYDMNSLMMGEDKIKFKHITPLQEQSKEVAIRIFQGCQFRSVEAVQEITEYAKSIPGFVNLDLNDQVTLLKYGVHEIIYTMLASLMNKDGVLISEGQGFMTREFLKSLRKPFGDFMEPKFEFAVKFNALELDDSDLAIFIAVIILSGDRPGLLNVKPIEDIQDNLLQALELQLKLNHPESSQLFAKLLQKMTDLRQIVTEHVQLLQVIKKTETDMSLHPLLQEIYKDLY
Sequence of Peroxisome proliferator-activated receptor alpha (Homo sapiens) (Q07869 whole entry, looked up): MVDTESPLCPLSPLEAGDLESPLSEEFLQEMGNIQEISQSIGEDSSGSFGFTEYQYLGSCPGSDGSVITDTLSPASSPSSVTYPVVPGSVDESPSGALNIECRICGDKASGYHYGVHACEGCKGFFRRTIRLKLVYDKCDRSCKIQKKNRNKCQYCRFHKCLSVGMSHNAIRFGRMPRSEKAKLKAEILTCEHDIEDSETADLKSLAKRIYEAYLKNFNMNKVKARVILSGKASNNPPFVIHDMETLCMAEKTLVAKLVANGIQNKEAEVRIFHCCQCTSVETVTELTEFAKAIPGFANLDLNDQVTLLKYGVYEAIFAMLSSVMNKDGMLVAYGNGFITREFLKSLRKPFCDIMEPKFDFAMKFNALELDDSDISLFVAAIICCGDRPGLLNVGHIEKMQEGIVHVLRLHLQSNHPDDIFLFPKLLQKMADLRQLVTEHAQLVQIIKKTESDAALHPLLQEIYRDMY
Sequence of Tumor necrosis factor (Homo sapiens) (P01375 whole entry, looked up): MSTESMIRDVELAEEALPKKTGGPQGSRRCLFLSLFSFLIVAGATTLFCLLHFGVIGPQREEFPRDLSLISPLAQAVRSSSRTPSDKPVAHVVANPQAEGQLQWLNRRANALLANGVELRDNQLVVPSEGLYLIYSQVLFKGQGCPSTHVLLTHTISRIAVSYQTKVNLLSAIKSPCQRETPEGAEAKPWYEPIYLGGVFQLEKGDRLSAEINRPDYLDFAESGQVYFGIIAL
Sequence of Nuclear receptor ROR-gamma (Homo sapiens) (P51449 whole entry, looked up): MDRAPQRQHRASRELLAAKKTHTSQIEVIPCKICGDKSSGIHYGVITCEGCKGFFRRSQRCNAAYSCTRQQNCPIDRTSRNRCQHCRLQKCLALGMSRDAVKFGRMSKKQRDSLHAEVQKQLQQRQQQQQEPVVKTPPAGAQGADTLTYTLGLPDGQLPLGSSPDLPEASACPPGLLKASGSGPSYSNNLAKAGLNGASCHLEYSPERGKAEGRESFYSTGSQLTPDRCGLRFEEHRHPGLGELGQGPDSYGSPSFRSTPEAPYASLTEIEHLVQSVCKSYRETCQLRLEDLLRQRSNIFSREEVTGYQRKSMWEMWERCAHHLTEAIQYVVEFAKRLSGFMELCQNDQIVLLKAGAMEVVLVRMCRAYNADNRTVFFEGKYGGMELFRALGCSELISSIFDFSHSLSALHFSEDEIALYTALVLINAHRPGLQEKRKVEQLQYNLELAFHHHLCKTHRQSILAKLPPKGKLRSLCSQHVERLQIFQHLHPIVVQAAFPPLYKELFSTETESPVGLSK

As to `O=NN(CCO)CCO`, the outcome in experiment [1], in experiment [2], in [3], in experiment [6], in experiment [12] and in experiment [16] was inactive. The call in experiment [22] was inactive. Besides, the max response in experiment [4] was -8.04%; in experiment [7] it was -0.955%; in [14] it was -4.3% (inactive); in [18], -8% (inactive); in [19], -4.1% (inactive); in [21] it was 3.2% (inactive). Further, the Potency result in experiment [5], in [9], in experiment [11], in experiment [15], in [17] and in [20] was “inactive” each time. Further, the activity change % (negative = inhibition) in experiment [8] is -10.8% (inactive). Besides, the activation in experiment [10] was -2.59% (inactive); in [13], -0.118% (inactive).
